About 83,000 compounds went through this panel and 20% of them were active in at least one assay; those are over-represented in the sample as a whole.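 Interpretation: 100, growth as untreated; towards 0, rising growth inhibition; 0, no net growth; 0 to -100, cell death. Compounds scoring below 10 were considered active.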 Unmarked numbers belong to inactive results. Active and inactive are the calls of the source.

Among the test systems are NCI-H226 lung; NCI-H322M lung; HOP-62 NSCLC; NCI-H460 lung; NCI-H522 lung; A549/ATCC NSCLC; 786-0 renal; COLO 205 colon; DU-145 prostate; K-562 leukemia; MALME-3M melanoma; MDA-MB-231 breast; SF-268 CNS; SF-295 CNS; SF-539 CNS; UACC-257 melanoma; HCT-15 colon; RXF 393 renal; M14 melanoma.
Holding throughout (assay): NCI-60 one-dose screen, 48 h (100 = growth as untreated, 0 = no growth, -100 = all killed)
Settings in all cases: 10 µM unless noted

Turning to `CCOc1cc(C(C)(C)C)ccc1C1=N[C@H](c2ccc(Cl)cc2)[C@H](c2ccc(Cl)cc2)N1C(=O)N1CCN(CC#Cc2cccc3c2CN([C@@H]2CCC(=O)NC2=O)C3=O)CC1`, the growth in the test with NCI-H226 lung was -17.3% (active); in the test on NCI-H322M lung it was 9.35% (active); with HOP-62 NSCLC, 40.7%; in the test with NCI-H460 lung, 24.2%; in the test with NCI-H522 lung, 39.3%; in the test on A549/ATCC NSCLC, 24.8%. Besides, the growth in the test with 786-0 renal is 43.8%; in the test with COLO 205 colon, 8.66% (active); with DU-145 prostate it was 57.1%; in the test on K-562 leukemia it was 24.5%; with MALME-3M melanoma, -32.9% (active); in the test on MDA-MB-231 breast, -15.5% (active). The growth with SF-268 CNS is 39.9%; in the test on SF-295 CNS, 35.1%; in the test with SF-539 CNS, 70.3%; in the test on UACC-257 melanoma it was 42.6%; in the test with HCT-15 colon it was 2.53% (active).
On to `CCOC(=O)C1=C(C)N2C(=NC3=C(CCC/C3=C\c3ccc(Cl)cc3)C2c2ccc(Cl)cc2)S1` (stereo not given), for which the growth in the test with NCI-H226 lung was 47.5%; in the test on NCI-H322M lung, 101%; in the test with HOP-62 NSCLC it was 88.2%; with NCI-H460 lung, 51.8%; with NCI-H522 lung, 58%; in the test with A549/ATCC NSCLC it was 5.11% (active). Moreover, the growth in the test with 786-0 renal is -0.562% (active); with COLO 205 colon, 8.78% (active); in the test with DU-145 prostate it was -0.137% (active); in the test with K-562 leukemia it was -11.8% (active); with MALME-3M melanoma it was 77%; with MDA-MB-231 breast, 71.6%. Also, the growth with RXF 393 renal was -71.7% (active); in the test with SF-268 CNS, 34.7%; in the test on SF-539 CNS, 41.3%; with UACC-257 melanoma, 25.7%; in the test on M14 melanoma, -40.8% (active); in the test on HCT-15 colon it was -28.7% (active).
In the case of `CC(=O)O[C@H]1C(=O)[C@@]2(C)C([C@H](OC(=O)c3ccccc3)[C@]3(O)C[C@H](OC(=O)[C@H](O)[C@@H](NC(=O)c4ccccc4)c4ccccc4)C(C)=C1C3(C)C)[C@]1(OC(C)=O)CO[C@@H]1C[C@@H]2O` (stereo not given in full), the growth with NCI-H226 lung was 44.8%; in the test on NCI-H322M lung, 28.1%; in the test on HOP-62 NSCLC, 24.6%; in the test with NCI-H460 lung, 7.33% (active); in the test with NCI-H522 lung, -25.2% (active); in the test on A549/ATCC NSCLC it was 13.1%. The growth in the test with 786-0 renal was 17.6%; with COLO 205 colon, 1.91% (active); in the test on DU-145 prostate, -36.8% (active); in the test with K-562 leukemia, 12.5%; in the test with MALME-3M melanoma it was 57.3%; in the test on MDA-MB-231 breast it was 17%. The growth is -17.9% (active) with RXF 393 renal; 30.2% in the test with SF-268 CNS; -8.51% (active) in the test on SF-295 CNS; 13.1% in the test on SF-539 CNS; 45% in the test on UACC-257 melanoma; 20% in the test with M14 melanoma. Moreover, the growth in the test on HCT-15 colon was 23.7%.
For `CCC(CCC(C)C1CCC2C3CC=C4CC(O)CCC4(C)C3CCC12C)C(C)C` (stereo not given) (tested in a mixture with another compound), the growth in the test on NCI-H226 lung is 101%; with NCI-H322M lung, 145%; in the test with HOP-62 NSCLC, 114%; in the test on NCI-H460 lung, 96.6%; with NCI-H522 lung, 116%; in the test with 786-0 renal, 96%. The growth with COLO 205 colon is 107%; with DU-145 prostate, 115%; in the test with K-562 leukemia, 82%; in the test on MALME-3M melanoma, 138%; in the test with MDA-MB-231 breast, 115%; with SF-268 CNS, 79.9%. Also, the growth with SF-295 CNS is 76.9%; with SF-539 CNS, 80.3%; with M14 melanoma it was 92.2%; with HCT-15 colon, 95.6%.
Take `CCCCCCCCCCCCCCCCCC1=NC(C)(C)CN1CCO`: the growth in the test with NCI-H226 lung is 17.6%; with NCI-H322M lung it was 59.8%; in the test with HOP-62 NSCLC it was -74.9% (active); in the test on NCI-H460 lung, -51.7% (active); in the test on NCI-H522 lung it was -58.2% (active); in the test on A549/ATCC NSCLC it was -28.9% (active). Also, the growth in the test with 786-0 renal is -53.6% (active); in the test with COLO 205 colon it was -59.9% (active); in the test on DU-145 prostate, 2.01% (active); with K-562 leukemia, -49.5% (active); in the test on MALME-3M melanoma it was 11.8%; with MDA-MB-231 breast it was -61.7% (active). In addition, the growth is -47.3% (active) in the test on RXF 393 renal; -67.1% (active) in the test on SF-268 CNS; -2.44% (active) in the test on SF-295 CNS; -80.6% (active) in the test on SF-539 CNS; -10.6% (active) with UACC-257 melanoma; -74.7% (active) in the test with M14 melanoma. Further, the growth with HCT-15 colon is -55.4% (active).
For `O=C1OCCCCCCCCCC#Cc2ccccc21`, the growth in the test on NCI-H226 lung is 110%; in the test with NCI-H322M lung, 126%; in the test on HOP-62 NSCLC it was 99.7%; in the test with NCI-H460 lung, 133%; with NCI-H522 lung it was 71.2%; in the test with A549/ATCC NSCLC it was 103%. Besides, the growth in the test on 786-0 renal is 103%; with COLO 205 colon, 100%; with DU-145 prostate it was 116%; in the test on K-562 leukemia, 94.2%; with MALME-3M melanoma, 146%; in the test on MDA-MB-231 breast, 110%. The growth is 182% with SF-268 CNS; 151% in the test with SF-295 CNS; 105% with SF-539 CNS; 124% with UACC-257 melanoma; 109% with M14 melanoma; 109% in the test with HCT-15 colon.
Turning to `COc1cc(/C=C/c2nnc(-c3cc(-c4ccccc4)n[nH]3)o2)cc(OC)c1OC`, the growth with NCI-H226 lung was 100%; in the test with NCI-H322M lung it was 106%; in the test with HOP-62 NSCLC, 102%; in the test on NCI-H460 lung, 107%; with NCI-H522 lung, 85.4%; in the test with A549/ATCC NSCLC it was 97.5%. Besides, the growth in the test on 786-0 renal is 118%; in the test on DU-145 prostate, 108%; in the test with K-562 leukemia it was 98.2%; in the test on MALME-3M melanoma it was 98.3%; in the test with MDA-MB-231 breast, 111%; with RXF 393 renal it was 111%. In addition, the growth with SF-295 CNS is 105%; in the test with SF-539 CNS it was 92.6%; in the test on UACC-257 melanoma, 105%; with M14 melanoma, 127%; with HCT-15 colon, 102%.
`CCN(CC)CCCNCCCNc1cc(OC)cc2cccnc12`: the growth with NCI-H226 lung is 81.9%; in the test on NCI-H322M lung, 81%; in the test on HOP-62 NSCLC, 92.3%; in the test on NCI-H460 lung it was 103%; in the test on NCI-H522 lung it was 93.1%; in the test with A549/ATCC NSCLC, 92.4%. The growth in the test on 786-0 renal was 94.4%; in the test on COLO 205 colon, 24.6%; with DU-145 prostate it was 104%; in the test on K-562 leukemia, 89.9%; in the test on MALME-3M melanoma, 108%; in the test on RXF 393 renal, 70.6%. Also, the growth in the test with SF-268 CNS is 90.3%; in the test on SF-295 CNS, 99.2%; in the test on SF-539 CNS it was 84.6%; in the test on UACC-257 melanoma, 107%; in the test with M14 melanoma it was 102%; in the test with HCT-15 colon it was 83.9%.
On to `O=C(Nc1ccc(Nc2ccncc2)cc1)c1ccc(Nc2ccnc3ccc([N+](=O)[O-])cc23)cc1[N+](=O)[O-]`, for which the growth in the test on NCI-H226 lung is 103%; with HOP-62 NSCLC, 127%; in the test on NCI-H460 lung, 44.9%; with NCI-H522 lung, 43.2%; with A549/ATCC NSCLC, 35.2%; in the test on 786-0 renal it was 50.1%. Further, the growth in the test on COLO 205 colon is 122%; with DU-145 prostate it was 56.8%; in the test on K-562 leukemia, 107%; in the test with MALME-3M melanoma, -49.8% (active); in the test with MDA-MB-231 breast it was 94.9%; with RXF 393 renal it was 35.9%. Also, the growth in the test on SF-268 CNS was -11.6% (active); in the test with SF-295 CNS it was 19.4%; with SF-539 CNS, 53.3%; with UACC-257 melanoma it was 70.9%; in the test with M14 melanoma it was 92.7%; in the test on HCT-15 colon, 86.7%.
